Source: ChEMBL document CHEMBL1961873, “Compounds: GSK PKIS; Assays: Nanosyn kinase panel” (2012)
Values joined by “and” are separate entries in the source; they are usually repeats but may differ in a detail not shown here. Equal values may be shown once.

What was measured:
[1] = target: T1, Serine/threonine-protein kinase Nek9 (Homo sapiens) (UniProt Q8TD19); conditions: at 1 µM;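 also: each value is a mean percent inhibition of NEK9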
T1 sequence (whole entry): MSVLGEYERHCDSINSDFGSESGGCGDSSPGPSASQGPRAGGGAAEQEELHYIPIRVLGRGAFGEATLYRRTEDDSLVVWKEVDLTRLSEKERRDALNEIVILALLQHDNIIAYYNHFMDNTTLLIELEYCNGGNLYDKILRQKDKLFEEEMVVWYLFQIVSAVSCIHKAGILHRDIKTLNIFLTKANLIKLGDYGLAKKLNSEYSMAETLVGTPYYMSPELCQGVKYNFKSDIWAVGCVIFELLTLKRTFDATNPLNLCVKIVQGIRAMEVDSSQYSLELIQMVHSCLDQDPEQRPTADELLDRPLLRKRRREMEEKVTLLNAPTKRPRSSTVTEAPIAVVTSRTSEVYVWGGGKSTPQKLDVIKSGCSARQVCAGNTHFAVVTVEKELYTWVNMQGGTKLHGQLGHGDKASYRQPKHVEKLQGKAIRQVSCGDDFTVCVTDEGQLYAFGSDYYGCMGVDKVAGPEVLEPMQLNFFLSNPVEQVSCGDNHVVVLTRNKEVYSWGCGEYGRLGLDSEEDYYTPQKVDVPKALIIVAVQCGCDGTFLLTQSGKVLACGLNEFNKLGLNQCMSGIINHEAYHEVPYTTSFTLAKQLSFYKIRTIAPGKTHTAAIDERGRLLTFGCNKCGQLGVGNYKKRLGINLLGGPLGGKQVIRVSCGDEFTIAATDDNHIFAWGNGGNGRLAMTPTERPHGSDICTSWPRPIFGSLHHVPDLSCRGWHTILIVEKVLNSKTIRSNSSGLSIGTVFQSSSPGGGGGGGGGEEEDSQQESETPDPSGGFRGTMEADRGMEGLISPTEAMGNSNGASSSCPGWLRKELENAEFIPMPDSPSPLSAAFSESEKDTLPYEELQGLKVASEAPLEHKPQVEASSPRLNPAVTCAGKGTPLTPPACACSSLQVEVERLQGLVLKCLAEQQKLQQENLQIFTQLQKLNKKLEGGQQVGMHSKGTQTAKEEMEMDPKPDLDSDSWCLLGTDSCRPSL

[2] = target: Serine/threonine-protein kinase PLK1 (Homo sapiens) (UniProt P53350); conditions: at 0.1 µM
[3] = target: Serine/threonine-protein kinase PLK1 (Homo sapiens) (UniProt P53350); conditions: at 1 µM
[4] = target: T2, Dual specificity protein kinase TTK (Homo sapiens) (UniProt P33981); conditions: at 0.1 µM
T2 sequence (whole entry): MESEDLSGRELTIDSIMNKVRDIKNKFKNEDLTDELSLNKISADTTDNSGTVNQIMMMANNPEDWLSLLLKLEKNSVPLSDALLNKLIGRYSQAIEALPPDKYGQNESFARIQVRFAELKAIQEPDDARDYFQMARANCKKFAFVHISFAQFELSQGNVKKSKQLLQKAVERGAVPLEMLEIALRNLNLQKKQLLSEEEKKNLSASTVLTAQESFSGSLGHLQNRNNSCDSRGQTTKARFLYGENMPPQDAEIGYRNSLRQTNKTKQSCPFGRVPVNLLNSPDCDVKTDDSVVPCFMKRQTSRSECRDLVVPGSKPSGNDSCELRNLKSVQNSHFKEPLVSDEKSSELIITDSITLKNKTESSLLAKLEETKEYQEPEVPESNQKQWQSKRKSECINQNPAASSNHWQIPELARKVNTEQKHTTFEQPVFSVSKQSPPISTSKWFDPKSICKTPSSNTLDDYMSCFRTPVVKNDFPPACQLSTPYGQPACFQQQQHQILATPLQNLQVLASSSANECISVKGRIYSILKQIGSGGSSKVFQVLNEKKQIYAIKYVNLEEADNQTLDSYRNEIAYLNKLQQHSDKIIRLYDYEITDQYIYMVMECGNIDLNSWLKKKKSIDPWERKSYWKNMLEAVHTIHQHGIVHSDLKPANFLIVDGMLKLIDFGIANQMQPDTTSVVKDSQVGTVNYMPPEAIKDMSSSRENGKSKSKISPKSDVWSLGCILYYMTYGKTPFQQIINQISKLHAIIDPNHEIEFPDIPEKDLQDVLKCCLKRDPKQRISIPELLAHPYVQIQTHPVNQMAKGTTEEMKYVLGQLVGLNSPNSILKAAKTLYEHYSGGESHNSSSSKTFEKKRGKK

[5] = test system: T3, Receptor-type tyrosine-protein kinase FLT3 (Homo sapiens), P36888 [D835Y]; conditions: at 1 µM
T3 sequence (whole entry): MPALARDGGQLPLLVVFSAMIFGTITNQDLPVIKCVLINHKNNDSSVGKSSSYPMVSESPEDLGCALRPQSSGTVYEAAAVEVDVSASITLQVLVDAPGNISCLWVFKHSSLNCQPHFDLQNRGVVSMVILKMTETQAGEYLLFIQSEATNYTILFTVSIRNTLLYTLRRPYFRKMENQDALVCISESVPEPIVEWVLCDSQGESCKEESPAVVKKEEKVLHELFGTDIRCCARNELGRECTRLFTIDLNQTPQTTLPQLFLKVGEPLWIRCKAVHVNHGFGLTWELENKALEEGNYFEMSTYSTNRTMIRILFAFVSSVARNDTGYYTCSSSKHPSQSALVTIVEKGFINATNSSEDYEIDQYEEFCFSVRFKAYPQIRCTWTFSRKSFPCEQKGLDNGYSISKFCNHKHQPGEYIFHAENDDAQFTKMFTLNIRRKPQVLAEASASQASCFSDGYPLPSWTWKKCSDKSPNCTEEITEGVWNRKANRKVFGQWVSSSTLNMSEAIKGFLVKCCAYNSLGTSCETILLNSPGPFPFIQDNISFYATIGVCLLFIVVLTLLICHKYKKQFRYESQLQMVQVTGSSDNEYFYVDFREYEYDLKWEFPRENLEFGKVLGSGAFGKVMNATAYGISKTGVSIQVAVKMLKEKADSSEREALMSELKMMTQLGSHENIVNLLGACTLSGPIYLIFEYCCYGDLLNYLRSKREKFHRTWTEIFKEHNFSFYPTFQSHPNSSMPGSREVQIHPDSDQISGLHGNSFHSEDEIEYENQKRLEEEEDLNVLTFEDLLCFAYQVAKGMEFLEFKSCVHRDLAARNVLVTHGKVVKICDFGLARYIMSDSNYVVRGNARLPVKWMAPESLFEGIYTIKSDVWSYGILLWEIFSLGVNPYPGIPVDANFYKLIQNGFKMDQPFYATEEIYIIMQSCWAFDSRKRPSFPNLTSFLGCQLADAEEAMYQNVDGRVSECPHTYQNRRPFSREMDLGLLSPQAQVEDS

[6] = target: Vascular endothelial growth factor receptor 3 (Homo sapiens) (UniProt P35916); conditions: at 0.1 µM
Chain of Vascular endothelial growth factor receptor 3 (Homo sapiens) (P35916 whole entry): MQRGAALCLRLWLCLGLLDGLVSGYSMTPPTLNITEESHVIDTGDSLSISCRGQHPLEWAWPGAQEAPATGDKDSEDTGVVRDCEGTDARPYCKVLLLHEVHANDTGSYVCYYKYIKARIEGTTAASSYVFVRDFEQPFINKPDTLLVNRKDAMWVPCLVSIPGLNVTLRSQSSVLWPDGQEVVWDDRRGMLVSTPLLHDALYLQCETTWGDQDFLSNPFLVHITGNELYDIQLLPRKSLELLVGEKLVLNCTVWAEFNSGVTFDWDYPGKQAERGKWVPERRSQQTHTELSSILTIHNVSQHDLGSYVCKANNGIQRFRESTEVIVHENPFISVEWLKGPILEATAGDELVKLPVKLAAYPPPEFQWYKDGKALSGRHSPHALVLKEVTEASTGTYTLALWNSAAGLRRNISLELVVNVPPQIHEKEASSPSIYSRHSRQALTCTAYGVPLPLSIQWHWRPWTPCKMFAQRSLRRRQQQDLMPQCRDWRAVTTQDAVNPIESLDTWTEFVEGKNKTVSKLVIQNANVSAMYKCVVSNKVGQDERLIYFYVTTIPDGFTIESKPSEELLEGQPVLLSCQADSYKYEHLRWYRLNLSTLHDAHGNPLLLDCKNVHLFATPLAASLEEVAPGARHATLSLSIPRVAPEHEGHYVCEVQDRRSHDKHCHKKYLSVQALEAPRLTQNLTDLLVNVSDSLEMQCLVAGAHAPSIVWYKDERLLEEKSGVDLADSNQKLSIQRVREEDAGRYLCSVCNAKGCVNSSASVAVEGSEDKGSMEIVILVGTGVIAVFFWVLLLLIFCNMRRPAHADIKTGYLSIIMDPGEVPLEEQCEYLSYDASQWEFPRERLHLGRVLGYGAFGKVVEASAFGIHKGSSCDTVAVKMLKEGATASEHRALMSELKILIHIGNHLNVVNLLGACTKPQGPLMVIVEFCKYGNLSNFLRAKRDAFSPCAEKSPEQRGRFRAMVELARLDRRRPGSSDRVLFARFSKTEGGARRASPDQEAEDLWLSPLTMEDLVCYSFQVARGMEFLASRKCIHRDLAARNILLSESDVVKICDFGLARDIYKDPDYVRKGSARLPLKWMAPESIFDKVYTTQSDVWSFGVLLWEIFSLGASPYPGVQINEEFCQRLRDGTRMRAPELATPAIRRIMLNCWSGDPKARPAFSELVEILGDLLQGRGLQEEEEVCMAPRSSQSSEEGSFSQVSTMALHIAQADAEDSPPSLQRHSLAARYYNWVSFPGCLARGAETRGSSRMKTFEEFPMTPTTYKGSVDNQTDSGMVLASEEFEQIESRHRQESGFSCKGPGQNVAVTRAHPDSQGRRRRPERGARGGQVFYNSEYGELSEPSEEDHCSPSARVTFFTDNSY

[7] = target: Vascular endothelial growth factor receptor 3 (Homo sapiens) (UniProt P35916); conditions: at 1 µM
[8] = target: Macrophage colony-stimulating factor 1 receptor (Homo sapiens) (UniProt P07333); conditions: at 0.1 µM
Chain of Macrophage colony-stimulating factor 1 receptor (Homo sapiens) (P07333 whole entry): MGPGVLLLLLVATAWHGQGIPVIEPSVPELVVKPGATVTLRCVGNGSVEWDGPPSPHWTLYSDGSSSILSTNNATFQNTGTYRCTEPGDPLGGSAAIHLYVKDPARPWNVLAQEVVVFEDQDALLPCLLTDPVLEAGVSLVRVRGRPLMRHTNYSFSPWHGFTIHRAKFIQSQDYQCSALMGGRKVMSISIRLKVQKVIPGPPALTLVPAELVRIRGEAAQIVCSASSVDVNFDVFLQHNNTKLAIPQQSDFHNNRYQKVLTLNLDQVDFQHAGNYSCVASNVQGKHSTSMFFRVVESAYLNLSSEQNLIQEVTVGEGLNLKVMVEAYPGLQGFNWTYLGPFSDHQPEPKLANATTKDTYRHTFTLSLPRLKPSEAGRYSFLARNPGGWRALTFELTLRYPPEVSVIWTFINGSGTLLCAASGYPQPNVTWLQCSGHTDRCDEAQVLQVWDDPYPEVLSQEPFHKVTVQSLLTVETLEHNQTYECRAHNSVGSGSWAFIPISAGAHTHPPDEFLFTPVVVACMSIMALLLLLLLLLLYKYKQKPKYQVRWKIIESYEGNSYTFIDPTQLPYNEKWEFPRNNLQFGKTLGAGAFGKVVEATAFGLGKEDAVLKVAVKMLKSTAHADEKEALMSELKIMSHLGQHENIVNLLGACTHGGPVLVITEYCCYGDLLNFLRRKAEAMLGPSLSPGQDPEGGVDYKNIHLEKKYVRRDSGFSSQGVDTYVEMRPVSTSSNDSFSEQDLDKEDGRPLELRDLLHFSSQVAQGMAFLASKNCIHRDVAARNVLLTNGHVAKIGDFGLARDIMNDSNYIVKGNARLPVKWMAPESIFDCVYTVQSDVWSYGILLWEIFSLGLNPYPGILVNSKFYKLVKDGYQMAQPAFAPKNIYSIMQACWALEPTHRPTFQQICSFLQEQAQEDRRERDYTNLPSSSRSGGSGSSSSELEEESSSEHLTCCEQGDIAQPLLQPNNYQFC

[9] = target: Macrophage colony-stimulating factor 1 receptor (Homo sapiens) (UniProt P07333); conditions: at 1 µM
[10] = target: Tyrosine-protein kinase Fyn (Homo sapiens) (UniProt P06241); conditions: at 0.1 µM
[11] = target: Tyrosine-protein kinase Fyn (Homo sapiens) (UniProt P06241); conditions: at 1 µM
[12] = target: Tyrosine-protein kinase HCK (Homo sapiens) (UniProt P08631); conditions: at 0.1 µM
[13] = target: Tyrosine-protein kinase HCK (Homo sapiens) (UniProt P08631); conditions: at 1 µM
[14] = target: Insulin-like growth factor 1 receptor (Homo sapiens) (UniProt P08069); conditions: at 0.1 µM
Chain of Insulin-like growth factor 1 receptor (Homo sapiens) (P08069 31-736 limits assumed): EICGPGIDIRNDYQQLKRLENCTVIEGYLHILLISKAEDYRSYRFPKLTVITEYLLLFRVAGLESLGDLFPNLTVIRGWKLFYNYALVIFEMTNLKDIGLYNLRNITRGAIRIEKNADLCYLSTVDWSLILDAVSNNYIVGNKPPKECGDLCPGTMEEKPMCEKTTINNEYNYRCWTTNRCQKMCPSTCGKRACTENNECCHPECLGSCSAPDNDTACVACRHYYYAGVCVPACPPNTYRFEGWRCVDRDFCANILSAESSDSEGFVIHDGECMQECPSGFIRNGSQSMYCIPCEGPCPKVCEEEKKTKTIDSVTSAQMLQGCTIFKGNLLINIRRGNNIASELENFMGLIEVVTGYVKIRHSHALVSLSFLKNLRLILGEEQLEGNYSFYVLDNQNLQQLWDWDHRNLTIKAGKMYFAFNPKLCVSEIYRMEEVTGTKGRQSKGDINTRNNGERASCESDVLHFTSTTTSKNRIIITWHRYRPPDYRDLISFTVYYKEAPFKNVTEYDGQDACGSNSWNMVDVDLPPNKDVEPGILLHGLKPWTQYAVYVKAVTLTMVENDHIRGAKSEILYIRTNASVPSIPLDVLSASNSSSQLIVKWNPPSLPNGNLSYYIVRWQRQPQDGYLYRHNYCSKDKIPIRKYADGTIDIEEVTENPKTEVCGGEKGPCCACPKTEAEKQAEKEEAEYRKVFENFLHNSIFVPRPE
Chain of Insulin-like growth factor 1 receptor (Homo sapiens) (P08069 741-1367 limits assumed): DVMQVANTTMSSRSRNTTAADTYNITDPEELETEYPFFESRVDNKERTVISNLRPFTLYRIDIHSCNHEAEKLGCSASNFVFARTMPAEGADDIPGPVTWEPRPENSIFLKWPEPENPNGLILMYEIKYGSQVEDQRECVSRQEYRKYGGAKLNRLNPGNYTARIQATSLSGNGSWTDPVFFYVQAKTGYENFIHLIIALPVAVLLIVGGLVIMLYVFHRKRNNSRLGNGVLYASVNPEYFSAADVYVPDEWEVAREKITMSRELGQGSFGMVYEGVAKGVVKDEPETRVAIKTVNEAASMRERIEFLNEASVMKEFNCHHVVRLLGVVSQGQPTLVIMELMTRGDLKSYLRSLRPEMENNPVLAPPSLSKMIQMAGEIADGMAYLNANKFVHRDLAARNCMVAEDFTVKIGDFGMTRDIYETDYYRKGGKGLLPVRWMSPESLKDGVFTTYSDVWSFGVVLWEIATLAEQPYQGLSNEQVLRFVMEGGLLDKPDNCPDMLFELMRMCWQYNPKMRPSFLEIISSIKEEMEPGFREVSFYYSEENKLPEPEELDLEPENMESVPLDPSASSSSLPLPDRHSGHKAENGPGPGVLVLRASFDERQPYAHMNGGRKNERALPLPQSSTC

[15] = target: Insulin-like growth factor 1 receptor (Homo sapiens) (UniProt P08069); conditions: at 1 µM
[16] = target: Insulin receptor (Homo sapiens) (UniProt P06213); conditions: at 0.1 µM
[17] = target: Insulin receptor (Homo sapiens) (UniProt P06213); conditions: at 1 µM
[18] = target: Insulin receptor-related protein (Homo sapiens) (UniProt P14616); conditions: at 0.1 µM
Chain of Insulin receptor-related protein (Homo sapiens) (P14616 27-742 limits assumed): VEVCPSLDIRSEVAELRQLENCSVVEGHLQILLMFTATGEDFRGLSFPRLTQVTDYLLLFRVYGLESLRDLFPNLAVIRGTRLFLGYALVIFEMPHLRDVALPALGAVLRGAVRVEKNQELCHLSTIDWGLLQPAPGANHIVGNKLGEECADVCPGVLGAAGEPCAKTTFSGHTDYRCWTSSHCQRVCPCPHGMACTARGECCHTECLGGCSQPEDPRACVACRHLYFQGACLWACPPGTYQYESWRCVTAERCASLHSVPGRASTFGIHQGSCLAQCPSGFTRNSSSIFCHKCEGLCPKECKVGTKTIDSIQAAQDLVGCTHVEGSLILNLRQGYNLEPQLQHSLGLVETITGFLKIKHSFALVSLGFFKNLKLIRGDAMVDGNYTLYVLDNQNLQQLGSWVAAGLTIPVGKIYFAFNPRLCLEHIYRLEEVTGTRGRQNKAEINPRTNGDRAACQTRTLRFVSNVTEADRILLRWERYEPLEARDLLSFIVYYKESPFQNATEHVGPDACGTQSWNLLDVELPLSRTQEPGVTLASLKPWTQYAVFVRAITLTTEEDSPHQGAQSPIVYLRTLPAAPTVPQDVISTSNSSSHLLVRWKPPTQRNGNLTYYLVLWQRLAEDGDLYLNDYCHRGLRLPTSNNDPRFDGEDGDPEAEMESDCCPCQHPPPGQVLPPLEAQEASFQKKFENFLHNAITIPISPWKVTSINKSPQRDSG
Chain of Insulin receptor-related protein (Homo sapiens) (P14616 747-1297 limits assumed): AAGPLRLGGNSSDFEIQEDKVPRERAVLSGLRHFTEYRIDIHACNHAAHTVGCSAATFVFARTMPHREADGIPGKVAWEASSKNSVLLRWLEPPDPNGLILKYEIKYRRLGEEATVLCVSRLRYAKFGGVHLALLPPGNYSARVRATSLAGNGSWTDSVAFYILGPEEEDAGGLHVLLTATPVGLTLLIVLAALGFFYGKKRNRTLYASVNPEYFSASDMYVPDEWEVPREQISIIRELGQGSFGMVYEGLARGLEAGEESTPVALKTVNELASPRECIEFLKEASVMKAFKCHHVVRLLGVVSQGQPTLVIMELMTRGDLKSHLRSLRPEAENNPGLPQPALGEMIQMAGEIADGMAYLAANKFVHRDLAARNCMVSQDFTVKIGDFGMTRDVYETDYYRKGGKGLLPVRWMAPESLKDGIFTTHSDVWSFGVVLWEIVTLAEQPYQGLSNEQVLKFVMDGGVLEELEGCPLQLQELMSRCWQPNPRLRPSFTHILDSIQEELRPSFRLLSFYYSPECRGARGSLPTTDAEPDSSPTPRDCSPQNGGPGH

[19] = target: Insulin receptor-related protein (Homo sapiens) (UniProt P14616); conditions: at 1 µM
[20] = target: T4, Tyrosine-protein kinase ITK/TSK (Homo sapiens) (UniProt Q08881); conditions: at 0.1 µM;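 also: mean percent inhibition of ITK from the GSK PKIS screen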
T4 sequence (whole entry): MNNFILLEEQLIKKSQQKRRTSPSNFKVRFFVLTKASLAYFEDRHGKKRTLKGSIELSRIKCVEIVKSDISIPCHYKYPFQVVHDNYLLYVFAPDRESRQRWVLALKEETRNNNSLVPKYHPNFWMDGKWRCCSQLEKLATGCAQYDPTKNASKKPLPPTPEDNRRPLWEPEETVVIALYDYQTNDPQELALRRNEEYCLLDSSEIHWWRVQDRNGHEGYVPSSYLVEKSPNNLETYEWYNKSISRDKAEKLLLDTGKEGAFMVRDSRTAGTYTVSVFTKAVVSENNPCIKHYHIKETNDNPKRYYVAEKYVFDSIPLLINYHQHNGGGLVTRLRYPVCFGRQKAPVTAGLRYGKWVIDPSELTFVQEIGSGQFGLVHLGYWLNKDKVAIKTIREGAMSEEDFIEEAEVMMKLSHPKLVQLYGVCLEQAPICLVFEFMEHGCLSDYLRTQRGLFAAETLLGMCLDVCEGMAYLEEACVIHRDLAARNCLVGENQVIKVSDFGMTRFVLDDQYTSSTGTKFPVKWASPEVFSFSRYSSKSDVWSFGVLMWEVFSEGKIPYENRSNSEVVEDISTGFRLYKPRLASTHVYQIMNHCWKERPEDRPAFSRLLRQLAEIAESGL

Structure (SMILES) | inhibition [1] | inhibition [2] | inhibition [3] | inhibition [4] | inhibition [5] | inhibition [6] | inhibition [7] | inhibition [8] | inhibition [9] | inhibition [10] | inhibition [11] | inhibition [12] | inhibition [13] | inhibition [14] | inhibition [15] | inhibition [16] | inhibition [17] | inhibition [18] | inhibition [19] | inhibition [20]
Nc1nonc1-c1nc2cnccc2n1C1CC1 | 1.51% and 3.66% | 3.84% and 2.82% | 5.97% and 4.56% | 5.61% and 5.02% | 7.78% and 5.95% | 5.27% and -4.56% | 21.9% and 17.5% | 3.87% and 1.25% | 10.1% and 8.4% | 1.35% and -1.92% | 1.39% and -1.43% | 5.06% and 2.65% | 10.4% and 4.62% | 2.14% and -5.78% | 3.37% and -3.55% | -0.15% and 4.69% | 2.19% and 6.69% | 2.59% and 0.39% | 3.14% and 0.7% | 1.56% and -2.28%
COc1cc(N2CCN(C(C)C)CC2)ccc1Nc1nc(Nc2cccc(F)c2C(=O)O)c2cc[nH]c2n1 | 4.56% | 6.28% | 29.6% | 62.3% | 12.6% | 2.54% | -0.47% | 2.82% | 2.24% | -0.12% | 0.99% | 4.6% | 9.23% | 65.7% | 89.8% | 82.6% | 95.5% | 22.1% | 82.3% | 1.35%
COc1ccc(Nc2ncc(-c3ccccc3)o2)cc1OC | 9.31% | 2.85% | 1.53% | 2.17% | 47.1% | 5.08% | 25.5% | 21.9% | 77.2% | 4.17% | 26.1% | 5.41% | 30.2% | 0.16% | 2.03% | 1.73% | 1.42% | -0.23% | -0.92% | 1.19%
CNC(=O)c1ncccc1Nc1nc(Nc2cc3c(cc2OC)CCCN3C(=O)CN(C)C)nc2[nH]ccc12 | 8.8% | 79.8% | 92.8% | 12.8% | 2.75% | 2.84% | 2.27% | 7.05% | 3.9% | 1.75% | 2.48% | 5.56% | 8.62% | 97% | 97.9% | 100% | 98.1% | 78.2% | 94.3% | 1.95%
CCS(=O)(=O)c1ccc(OC)c(Nc2ncc(-c3cccc(F)c3)o2)c1 | 16.1% | 7.8% | 9.98% | 10.5% | 60.3% | 36.4% | 86.8% | 33.7% | 66.7% | 30.1% | 72.4% | 33% | 74.3% | 5.72% | 6.74% | 7.03% | 8.47% | 2.84% | 4.59% | 2.16%
NS(=O)(=O)c1ccc(N/N=C2\C(=O)Nc3cccc(CCc4ccncc4)c32)cc1 | -6.07% | -0.07% | 1.59% | 20.8% | 64% | 30.1% | 47.9% | 39.9% | 46.2% | 2.64% | 4.54% | 2.52% | 6.49% | 1.21% | 1.06% | 4.32% | 5.06% | -0.57% | 0.48% | 0.79%
CN(c1ccc(NC(=O)NCCN2CCOCC2)cc1)c1ccnc(Nc2ccc(CS(C)(=O)=O)cc2)n1 | 4.91% | 0.46% | 1.42% | 6.2% | 19.9% | 4.1% | 20.6% | 79.7% | 97% | 0.52% | 1.63% | 1.67% | 13.6% | 3.76% | 4.94% | 0.64% | 4% | 2.7% | 2.84% | 1.76%
